# Whole data set: some 33,000 sequences, median “E-score (-0.5 to 0.5)” near -0.054, cut for the highest 2% near 0.39. This is one part of a sample in which the highest values are shown more often than they occur.
# Target: Ylr278c (UniProt Q05854)
# Test: PBM E-score (8-mer binding enrichment) (E-score (-0.5 to 0.5)); higher = stronger / more preferred TF binding
# Settings: protein concentration: 200 nM; construct: GST-DNA-binding domain
# Method: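 Universal 'all 10-mer' protein binding microarrays (Agilent AMADID 015681) probed with GST-tagged S. cerevisiae TFs (full-length or DBD) made by in vitro transcription/translation (PURExpress), about 100-200 nM. Bound TF was detected with fluorescent anti-GST. Each ungapped 8-mer (which stands for itself and its reverse complement) is scored by the PBM enrichment score (E-score), a modified Wilcoxon-Mann-Whitney statistic from -0.5 to +0.5, computed with the Universal PBM Analysis Suite. Scale: above 0.35 generally sequence-specific binding.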
# Chain of UniProt Q05854 (Q05854 whole entry): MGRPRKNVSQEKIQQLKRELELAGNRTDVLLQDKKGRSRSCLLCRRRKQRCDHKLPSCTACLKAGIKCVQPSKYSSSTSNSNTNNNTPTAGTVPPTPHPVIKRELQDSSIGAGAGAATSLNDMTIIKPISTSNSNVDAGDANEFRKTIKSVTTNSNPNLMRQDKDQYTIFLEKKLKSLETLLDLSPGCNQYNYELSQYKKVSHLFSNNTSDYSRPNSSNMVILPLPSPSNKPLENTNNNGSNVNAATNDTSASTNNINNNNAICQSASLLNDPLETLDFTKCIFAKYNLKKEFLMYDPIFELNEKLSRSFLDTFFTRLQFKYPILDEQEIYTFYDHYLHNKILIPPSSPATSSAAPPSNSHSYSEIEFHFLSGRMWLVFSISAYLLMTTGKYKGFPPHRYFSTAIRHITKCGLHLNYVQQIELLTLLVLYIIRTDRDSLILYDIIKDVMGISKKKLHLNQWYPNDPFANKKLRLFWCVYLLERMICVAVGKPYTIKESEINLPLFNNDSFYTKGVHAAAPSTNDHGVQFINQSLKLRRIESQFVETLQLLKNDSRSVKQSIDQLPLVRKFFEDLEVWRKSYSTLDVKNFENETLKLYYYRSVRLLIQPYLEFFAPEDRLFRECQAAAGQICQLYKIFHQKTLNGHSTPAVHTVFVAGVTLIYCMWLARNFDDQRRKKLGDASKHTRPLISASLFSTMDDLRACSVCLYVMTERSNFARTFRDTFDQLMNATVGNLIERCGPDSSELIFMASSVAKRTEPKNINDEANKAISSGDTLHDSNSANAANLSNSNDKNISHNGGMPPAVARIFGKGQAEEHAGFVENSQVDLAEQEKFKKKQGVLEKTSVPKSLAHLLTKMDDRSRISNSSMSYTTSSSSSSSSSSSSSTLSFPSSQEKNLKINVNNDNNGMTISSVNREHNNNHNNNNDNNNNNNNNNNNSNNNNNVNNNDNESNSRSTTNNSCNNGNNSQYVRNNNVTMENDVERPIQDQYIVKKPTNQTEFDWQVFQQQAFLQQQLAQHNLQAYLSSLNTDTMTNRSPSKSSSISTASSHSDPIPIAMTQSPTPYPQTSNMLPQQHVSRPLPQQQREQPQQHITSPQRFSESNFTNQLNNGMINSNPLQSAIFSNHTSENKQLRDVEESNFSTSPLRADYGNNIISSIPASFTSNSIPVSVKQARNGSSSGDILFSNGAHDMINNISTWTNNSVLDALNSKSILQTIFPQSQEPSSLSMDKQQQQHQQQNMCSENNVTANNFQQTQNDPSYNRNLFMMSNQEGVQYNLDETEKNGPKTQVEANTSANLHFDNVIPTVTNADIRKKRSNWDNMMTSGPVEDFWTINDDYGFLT
row,Sequence,PBM E-score
1,GGGACCGA,0.164
2,CTTCGGGC,0.0457
3,AACTGGCC,0.0711
4,CCTCAAAG,-0.271
5,ATCCGGGG,0.414
6,GCCGAACA,0.21
7,CGTTCGGC,0.235
8,CTCTCGGC,0.181
9,GAGTCGGA,0.387
10,AGTTCCTG,-0.0874
11,CGGAATCA,0.39
12,ACACTCCC,0.00682
13,ACCGGCAA,0.285
14,GGTATCGA,-0.0372
15,AGCCGGGG,0.26
16,CCGTTGTC,0.233
17,CTGCAACC,-0.27
18,GAGCATTA,-0.111
19,ACTGCCCT,-0.112
20,AACCGGCC,0.275
21,TCGGATAA,0.403
22,AAAAGCCG,0.388

row,Sequence,PBM E-score
1,AGGAGTAA,0.0423
2,AAGTCCGA,0.483
3,ACCCCGAT,0.426
4,GACCGGAC,0.383
5,AACACTTG,-0.16
6,CCCCGGAC,0.388
7,AGCGGAAT,0.385
8,CAAGATCC,0.167
9,ACACCCCG,0.241
10,CCCCGAGG,0.245
11,AAGGTCCG,0.426
12,TATACCAA,-0.101
13,TCGCCAGA,-0.26
14,ATTCAAGG,-0.282
15,CACTCGGA,0.329
16,ATCCGAAA,0.368
17,CGCGGACA,0.345
18,ACTCCCCG,0.338
19,GCCTAGCA,-0.245
20,ACTGCTAA,-0.185
21,ACGGAGAA,0.434
22,CGTGAACG,-0.0842

row,Sequence,PBM E-score
1,GCGGAGCA,0.376
2,ATCCGGTC,0.346
3,ACTCCTAT,-0.0311
4,GCCCGGAC,0.406
5,CTCCGGCA,0.469
6,ACCCGGCA,0.174
7,ACGAGGAA,-0.0559
8,GATTCCGC,0.355
9,ACAGGAGA,-0.0277
10,AAACCGGC,0.356
11,CCGACGGA,0.425
12,CGGATCGA,0.19
13,AAATGGTT,-0.0331
14,CAGTCTCA,-0.126
15,CTCAGTCA,-0.282
16,AATCCGTG,0.26
17,CCGAGGAG,0.183
18,GCGATCCC,0.0902
19,ACCTCCGG,0.47
20,GATCCAGC,0.0556
21,GGACACCA,0.0663
22,CTAACAAC,-0.0734

row,Sequence,PBM E-score
1,AGCGCGGA,0.325
2,GGATCTGA,0.00665
3,GCAGAGCC,-0.128
4,CGAGTCCA,-0.144
5,ACCCCCGC,0.266
6,AATGCATT,-0.0548
7,AAAAGGTG,-0.196
8,ATTCGGGC,0.18
9,ATGCGATA,-0.0857
10,GGTCCGCA,0.278
11,ATGTCCCA,-0.0785
12,CCGCGCCA,0.182
13,AGAACCGG,0.345
14,AAATCCCG,0.426
15,GACTCCGA,0.467
16,ATTCGCTC,0.0759
17,GGCCGGAC,0.419
18,GGACTTAC,0.305
19,GACGGAAC,0.192
20,CGGCGGAA,0.438
21,GAAGAGAC,0.0662

# Source: the supplement of paper PMC3334620
